Screens from PubChem.
USP8 inh: inhibitors of human USP8 deubiquitinase. AID 1645853, 2021. inhibition, % at 20 µM. Ubiquitin carboxyl-terminal hydrolase 8 (Homo sapiens), P40818. actives 4.2% (n = 47,000). purified USP8, Ub-rhodamine cleavage fluorescence, 30 min
USP28 block: inhibitors of human USP28 deubiquitinase | purified USP28, Ub-rhodamine cleavage fluorescence, 30 min | actives 3% (n = 47,000) | inhibition, % at 25 µM | Ubiquitin carboxyl-terminal hydrolase 28 (Homo sapiens), Q96RU2 | AID 1645857, 2021
Target sequence (Q96RU2 whole entry, looked up): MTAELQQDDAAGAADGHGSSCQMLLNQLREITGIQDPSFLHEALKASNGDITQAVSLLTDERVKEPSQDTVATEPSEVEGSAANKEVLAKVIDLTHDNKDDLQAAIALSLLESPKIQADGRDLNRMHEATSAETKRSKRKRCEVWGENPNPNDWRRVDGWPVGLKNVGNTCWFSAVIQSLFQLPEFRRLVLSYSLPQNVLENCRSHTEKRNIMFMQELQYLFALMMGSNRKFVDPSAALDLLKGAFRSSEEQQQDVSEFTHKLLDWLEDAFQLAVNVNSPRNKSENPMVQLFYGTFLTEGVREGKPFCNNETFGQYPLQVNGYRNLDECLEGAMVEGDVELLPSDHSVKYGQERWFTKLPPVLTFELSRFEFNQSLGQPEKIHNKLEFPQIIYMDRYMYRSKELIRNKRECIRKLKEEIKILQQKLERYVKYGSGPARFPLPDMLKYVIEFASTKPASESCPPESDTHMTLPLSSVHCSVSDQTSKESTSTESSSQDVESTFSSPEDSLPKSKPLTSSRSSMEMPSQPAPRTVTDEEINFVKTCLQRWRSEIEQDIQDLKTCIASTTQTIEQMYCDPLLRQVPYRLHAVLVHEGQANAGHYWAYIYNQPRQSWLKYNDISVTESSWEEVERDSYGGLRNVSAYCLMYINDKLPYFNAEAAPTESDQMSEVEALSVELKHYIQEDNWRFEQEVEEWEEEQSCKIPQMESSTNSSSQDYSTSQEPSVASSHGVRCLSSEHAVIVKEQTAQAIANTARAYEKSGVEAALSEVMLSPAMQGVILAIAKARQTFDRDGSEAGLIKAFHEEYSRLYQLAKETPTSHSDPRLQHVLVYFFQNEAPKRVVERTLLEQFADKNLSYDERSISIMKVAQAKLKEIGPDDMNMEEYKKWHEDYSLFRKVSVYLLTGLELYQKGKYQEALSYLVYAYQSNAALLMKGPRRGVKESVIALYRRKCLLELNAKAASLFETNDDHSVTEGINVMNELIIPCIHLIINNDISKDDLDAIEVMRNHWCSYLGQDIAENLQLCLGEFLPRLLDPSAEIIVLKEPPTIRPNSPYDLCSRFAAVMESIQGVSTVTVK
USP10 block: inhibitors of human USP10 deubiquitinase; inhibition, % at 20 µM; actives 1.1% (n = 47,000); purified USP10, Ub-rhodamine fluorescence, 60 min
USP30 block: inhibitors of human USP30 deubiquitinase; purified USP30, Ub-rhodamine cleavage fluorescence; inhibition, % at 25 µM; actives 5.3% (n = 47,000); AID 1645860, 2021
USP17 inh: inhibitors of human USP17 deubiquitinase; actives 6.5% (n = 47,000); AID 1645855, 2021; purified USP17, Ub-rhodamine cleavage fluorescence, 3 h; Ubiquitin carboxyl-terminal hydrolase 17-like protein 5 (Homo sapiens), A8MUK1; inhibition, % at 50 µM
* marks the source's active call; other numbers are inactive results. A selection: hits, their analogues and other compounds. The true share with any hit is near 13%. Cut-off read from the data, not from the text of the source: active = inhibition above about 30%; inactive = the rest.

For Cn1c(=O)c2cn3c4ccccc4nc(-c4cccnc4)c3c2n(C)c1=O the results were USP8 inh -26, USP28 block -10, USP10 block 1, USP30 block 0 and USP17 inh -1.
Screening O=C(Cc1cc(-c2ccc(F)cc2)on1)NCc1ccccc1 returned USP8 inh 6, USP28 block -4, USP10 block 7, USP30 block 0 and USP17 inh 60*.
For c1csc(CNc2nnc(-c3nc(C4CC4)no3)c3ccccc23)c1 the results were USP8 inh 2, USP28 block -3, USP10 block 6, USP30 block -10 and USP17 inh 6.
For Nc1c(-c2nc(-c3ccc(F)cc3)no2)nnn1-c1ccccc1F the results were USP8 inh 35*, USP28 block -6, USP10 block 1, USP30 block 0 and USP17 inh 5.
Screening Cc1ccc(-c2nc(NC(=O)c3c(-c4ccccc4)noc3C)sc2C)cc1Cl returned USP8 inh -42, USP28 block 5, USP10 block -4, USP30 block -8 and USP17 inh -5.
Screening COC(=O)c1cc2c(ccn2C)n1Cc1ccccc1 returned USP8 inh 17, USP28 block -170, USP10 block -5, USP30 block inactive and USP17 inh -87.
Screening CCOC(=O)c1noc2ncnc(NCc3cccc(OC)c3)c12 returned USP8 inh 70*, USP28 block 1, USP10 block 3 and USP30 block -2.
`O=S(=O)(O)c1cc2cc3ccccc3cc2[nH]1` gave USP8 inh 87*, USP28 block 0, USP10 block -2, USP30 block -41 and USP17 inh 61*.
Screening COc1ccccc1CNc1nc(-c2nnc(-c3ccccc3)o2)nc2ccccc12 returned USP8 inh 36*, USP28 block 3, USP10 block 7, USP30 block 44* and USP17 inh 38*.
`Cc1cc(NC(=O)c2ccc(C(F)(F)F)cc2)no1` gave USP8 inh 19, USP28 block 6, USP10 block 11, USP30 block 40* and USP17 inh 13.
O=S(=O)(Cc1cccc(Cl)c1)Nc1cccnc1 was read as USP8 inh 1, USP28 block -7, USP10 block 0, USP30 block 1 and USP17 inh -7.
Screening COc1ccc(-c2cc(C(=O)NCC(c3ccccc3)N3CCCCC3)no2)cc1 (stereo unspecified) returned USP8 inh -4, USP28 block -7, USP10 block -3, USP30 block -5 and USP17 inh -3.
`O=C(Cn1nc(-c2ccccc2)c2cc(Cl)ccc21)Nc1ccc(Br)cc1F` gave USP8 inh -8, USP10 block -2 and USP17 inh -1.
For CC1=C(c2ccc(F)cc2)S(=O)(=O)NC1=NCC(=O)Nc1ccc(F)cc1 the results were USP8 inh 6, USP28 block -1, USP10 block 1, USP30 block 52* and USP17 inh 0.
Screening COc1cccc(NC(=O)Cn2cc(C(=O)c3ccc(C)cc3)c(=O)c3cc(Cl)ccc32)c1 returned USP8 inh 73*, USP28 block 19, USP10 block 43*, USP30 block -20 and USP17 inh -3.
Screening CCc1nnc(NC(=O)CN(Cc2ccccc2)S(=O)(=O)c2ccc(Cl)cc2)s1 returned USP8 inh -26, USP28 block 12, USP10 block 13, USP30 block 55* and USP17 inh 63*.
For COc1ccc(-c2csc3ncnc(N4CCc5ccccc5C4)c23)cc1 the results were USP8 inh 21, USP28 block 24, USP10 block -3, USP30 block 20 and USP17 inh 6.
Screening N#Cc1cccc(NC(=O)c2[nH]nc3c2COc2ccccc2-3)c1 returned USP8 inh 72*, USP28 block -15, USP10 block 41*, USP30 block -76 and USP17 inh -23.
